# Compound activity from PubChem BioAssay.
# A selection: hits, their analogues and other compounds. The true share with any hit is near 4.7%.
# D1 ag: human D1 receptor agonism; P21728; HEK293 T-REx D1 cells, calcium flux, agonist mode; activation, % at 2 µM; 1% of 360,000 active; AID 504660
#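 Tetracycline-induced HEK293 TREx D1 cells, force-coupled to calcium signalling, were dye-loaded with a no-wash calcium kit. Compound was pin-added after a 10 s baseline. Fluorescence was read kinetically at 1 cycle/s for 180 s, with calcium rises flagged as agonism.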
# D1 potentiator: potentiators of human D1 dopamine receptor; P21728; potentiation, % at 10 µM; AID 504651; 0.036% of 360,000 active; HEK293 TREx D1 cells, calcium flux, dopamine EC20 potentiation; in the data active means potentiation above about 30%
# D1 antagonist: antagonists of human D1 dopamine receptor; activity change, negative = inhibition, % at 10 µM; P21728; 3.2% of 360,000 active; HEK293 TREx D1 cells, calcium flux, dopamine EC80; stronger effect = lower value; in the data active means activity change below about -30%
#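 Tetracycline-induced HEK293 T-REx cells with force-coupled D1 receptor were loaded with a no-wash calcium dye. Compound was added after a 10 s baseline and read kinetically for 180 s; EC80 dopamine was then added and calcium flux followed another 180 s.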
# TRHR ag: agonists of human TRH receptor; P34981; TRHR cells, calcium flux fluo-8, FDSS agonist mode; activation, % at 2 µM; 0.18% of 360,000 active
# Target sequence (P34981 whole entry, looked up): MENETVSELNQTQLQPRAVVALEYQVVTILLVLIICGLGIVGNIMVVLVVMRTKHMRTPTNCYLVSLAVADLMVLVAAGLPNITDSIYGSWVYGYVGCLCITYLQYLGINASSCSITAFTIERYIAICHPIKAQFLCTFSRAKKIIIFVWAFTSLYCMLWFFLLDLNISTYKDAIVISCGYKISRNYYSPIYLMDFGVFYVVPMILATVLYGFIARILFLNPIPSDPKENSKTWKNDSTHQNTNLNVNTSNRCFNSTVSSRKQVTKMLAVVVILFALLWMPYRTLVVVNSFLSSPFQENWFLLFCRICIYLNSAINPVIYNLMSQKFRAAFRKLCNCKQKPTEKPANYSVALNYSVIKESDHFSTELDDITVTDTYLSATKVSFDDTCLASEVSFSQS
#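 Fluo-8-loaded TRHR cells; 10 s baseline, compound added, kinetic Ca2+ fluorescence read 1/s, agonist mode.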
# TRHR enhancer: allosterically enhances the human TRH receptor; TRHR cells, fluo-8 calcium fluorescence, EC20 TRH enhancement; enhancement, % at 2 µM; 0.66% of 360,000 active; AID 493056; in the data active means enhancement above about 30%
#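 TRHR-expressing cells loaded with fluo-8 calcium dye were read kinetically (ex 480/em 530) during compound addition, then stimulated with an EC20 of TRH (10 nM final). Enhancement of the Gq-mediated intracellular calcium response was scored.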
# A number is an active result; n = inactive. Unless noted, no stated cut-off is given here; in the data, active means activation above about 30%; inactive means the rest.
SMILES,D1 ag,D1 potentiator,D1 antagonist,TRHR ag,TRHR enhancer
CC(=O)Nc1sc(C)c(C)c1C(=O)OCC(=O)Nc1cc(S(C)(=O)=O)ccc1Cl,n,n,n,n,n
O=C(Nc1ccccc1)NC1CS(=O)(=O)CC1O (stereo unspecified),n,n,-41,n,n
O=C(CCCN1C(=O)S/C(=C\C=C\c2ccccc2)C1=O)Nc1ccc(C(=O)O)cc1,n,n,n,n,n
COc1cc(C(=O)N2CC(C)OC(C)C2)c([N+](=O)[O-])cc1OC (stereo unspecified),n,n,-51,n,n
Cc1ccc(/C=C/c2onc(C)c2S(=O)(=O)N2CCC(C(=O)N3CCC(N(C)C(C)C)CC3)CC2)cc1,n,n,n,n,n
Cc1ccc(S(=O)(=O)N(CC(=O)Nc2ccc(F)cc2F)Cc2ccc(F)cc2)cc1,n,n,n,n,n
CCOc1ccccc1OCC(=O)OCC(=O)NNC(=O)c1ccc([N+](=O)[O-])cc1,n,n,n,n,30.1
Nc1nc(COc2ccc(F)cc2Cl)nc(N2CCCCC2)n1,n,n,-31,n,n
Cc1nc2cc3ccccc3cc2n1C,n,n,n,n,n
Cc1cccc(N2CCN(C(c3ccccc3)c3nnc(-c4ccccc4F)o3)CC2)c1C (stereo unspecified),n,n,n,n,n
Cc1cccc(-c2nc3c(cnn3-c3ccccc3)c(=O)n2-c2ccc(Cl)cc2)c1,n,n,-36,n,n
CCc1sc(C(=O)NC2CCN(C)CC2)cc1Br,36.4,n,n,n,n
CN1CCN(CC(=O)NC(=O)NC2CCCCC2)CC1,n,n,n,n,n
O=C(CN1CCN(c2nc(-c3ccccc3)cs2)CC1)Nc1ccc2c(c1)OCO2,n,n,-32.4,n,n
Cc1ccc(C)c(NC(=O)C(CC(=O)O)C2CCCO2)c1 (stereo unspecified),n,n,n,n,n
CC(C(=O)Nc1cccc([N+](=O)[O-])c1)[n+]1ccccc1 (stereo unspecified),n,n,n,n,31
Cc1ccc(OC(=O)C(F)(F)F)c2c1NCCC2,n,33.8,n,n,n
CCOC(=O)C1=C(CN(CC)Cc2ccccc2)NC(=O)NC1c1ccc(OC(C)C)cc1 (stereo unspecified),n,n,-44.9,n,n
CCOC(=O)c1c(-c2ccc(OC)cc2)csc1/N=C/C1C(=O)CCCC1=O,n,n,-46.7,n,n
CCc1ccccc1NC(=O)c1ccc(Cn2cc([N+](=O)[O-])cn2)cc1,38.3,n,n,n,n
Cc1ccc(C(=O)NNC(=O)C2CCN(Cc3ccccc3)CC2)cc1,n,n,n,n,n
O=S(=O)(c1ccccc1)N(CC(O)COc1ccccc1)c1ccccc1 (stereo unspecified),n,n,-30.8,n,n
C=CCOc1ccc(/C(O)=C2/C(=O)C(=O)N(CCCn3ccnc3)C2c2cccs2)cc1 (stereo unspecified),n,n,-52.1,n,n
CCOCCCNC(=O)CCCn1nc(C)n2c(cc3sccc32)c1=O,n,n,-39.2,n,n
Cc1ccc(S(=O)(=O)c2nnn3c2nc(NCc2ccc(F)cc2)c2sccc23)cc1C,n,n,n,n,n
SMILES,D1 ag,D1 potentiator,D1 antagonist,TRHR ag,TRHR enhancer
CC(=O)Nc1c(C)nn(-c2ccccc2)c1N1CCC(C(=O)Nc2ccc(C)cc2Cl)CC1,n,n,n,n,n
CCc1ccc(/C=C2\SC(=S)N(CCC(=O)NCCCN3CCOCC3)C2=O)cc1,n,n,-37,n,n
CC(=O)c1ccc(OCCCC(=O)N2CCN(S(=O)(=O)c3cc(C)ccc3C)CC2)cc1,n,n,n,n,n
Cc1cccc(-n2ncc3c(NCCOCCO)ncnc32)c1,n,n,n,n,n
O=C(Nc1ccc(N2CCOCC2)c(Cl)c1)c1ccc(Cl)cc1,n,n,-31,n,n
Cc1ccc(Cn2ccnc2SCC(=O)NCc2ccc(F)cc2)cc1,n,n,n,n,n
CCOc1ccc(C(=O)NCC(=O)NCC2CCCCC2)cc1OCC,n,n,-34,n,n
Cc1nn(Cc2ccc(C(=O)NN)cc2)c(C)c1Cl,n,n,-44,n,n
CCC(C)(C)NC(=O)CN(C(=O)c1snc(C(N)=O)c1N)c1ccc2nc(C)sc2c1,n,n,-55,n,n
COc1ccc(-n2nc(C(=O)NCC(=O)NCC3COc4ccccc4O3)c3ccccc3c2=O)c(OC)c1 (stereo unspecified),n,n,n,n,33
O=C(CN1CCN(S(=O)(=O)N2CCCCC2)CC1)Nc1ccc(Cl)c(Cl)c1,43,n,-79,n,n
